In test [1] the target is T1, 3-phosphoinositide-dependent protein kinase 1 (Homo sapiens) (UniProt O15530).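 Also: values are mean inhibition of PDK1.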
T1 sequence (whole entry): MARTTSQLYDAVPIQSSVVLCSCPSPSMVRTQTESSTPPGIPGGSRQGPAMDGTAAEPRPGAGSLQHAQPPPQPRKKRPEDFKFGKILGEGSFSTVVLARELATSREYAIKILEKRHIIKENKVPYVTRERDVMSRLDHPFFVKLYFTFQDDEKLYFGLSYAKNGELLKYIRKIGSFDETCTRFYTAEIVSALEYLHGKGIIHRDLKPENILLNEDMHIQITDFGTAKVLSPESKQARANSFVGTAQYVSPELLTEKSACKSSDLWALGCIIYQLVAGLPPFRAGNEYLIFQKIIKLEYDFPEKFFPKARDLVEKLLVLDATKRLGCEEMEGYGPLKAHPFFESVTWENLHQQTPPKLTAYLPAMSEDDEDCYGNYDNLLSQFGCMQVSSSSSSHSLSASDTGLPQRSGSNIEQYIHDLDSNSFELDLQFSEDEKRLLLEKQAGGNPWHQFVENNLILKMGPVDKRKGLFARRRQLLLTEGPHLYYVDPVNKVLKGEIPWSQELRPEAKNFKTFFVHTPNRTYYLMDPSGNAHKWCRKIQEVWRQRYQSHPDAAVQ
To be noted: at 0.1 µM.

The target of test [2] is cAMP-dependent protein kinase catalytic subunit alpha (Homo sapiens) (UniProt P17612). The conditions noted are these: at 0.1 µM.
For test [3] the target is unchanged. The conditions noted are these: at 1 µM.
Test [4] addresses Protein kinase C alpha type (Homo sapiens) (UniProt P17252). To be noted: at 0.1 µM.
Test [5] has the same target. To be noted: at 1 µM.
The target in test [6] is Protein kinase C beta type (Homo sapiens) (UniProt P05771). To be noted: at 0.1 µM.
Chain of Protein kinase C beta type (Homo sapiens) (P05771 2-671 limits assumed): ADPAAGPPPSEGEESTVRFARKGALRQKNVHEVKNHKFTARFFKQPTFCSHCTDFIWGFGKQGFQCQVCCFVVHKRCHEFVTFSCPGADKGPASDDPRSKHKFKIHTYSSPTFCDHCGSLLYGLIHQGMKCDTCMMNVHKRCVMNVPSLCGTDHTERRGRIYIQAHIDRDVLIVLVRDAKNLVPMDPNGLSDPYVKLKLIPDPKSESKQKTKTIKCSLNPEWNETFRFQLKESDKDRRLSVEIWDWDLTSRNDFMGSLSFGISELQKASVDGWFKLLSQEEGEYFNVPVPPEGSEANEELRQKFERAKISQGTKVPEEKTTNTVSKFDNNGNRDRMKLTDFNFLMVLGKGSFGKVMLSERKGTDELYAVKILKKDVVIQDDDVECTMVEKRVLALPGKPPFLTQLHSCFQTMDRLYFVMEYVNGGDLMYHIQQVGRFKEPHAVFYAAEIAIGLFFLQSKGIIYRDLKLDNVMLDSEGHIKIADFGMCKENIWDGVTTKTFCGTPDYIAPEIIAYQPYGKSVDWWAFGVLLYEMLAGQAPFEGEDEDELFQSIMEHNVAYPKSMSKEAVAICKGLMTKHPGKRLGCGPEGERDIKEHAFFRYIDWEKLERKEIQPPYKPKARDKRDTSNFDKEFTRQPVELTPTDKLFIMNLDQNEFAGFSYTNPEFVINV
Test [7] shares this target. To be noted: at 1 µM.
In test [8] the target is Protein kinase C eta type (Homo sapiens) (UniProt P24723). The conditions noted are these: at 0.1 µM.
Chain of Protein kinase C eta type (Homo sapiens) (P24723 whole entry): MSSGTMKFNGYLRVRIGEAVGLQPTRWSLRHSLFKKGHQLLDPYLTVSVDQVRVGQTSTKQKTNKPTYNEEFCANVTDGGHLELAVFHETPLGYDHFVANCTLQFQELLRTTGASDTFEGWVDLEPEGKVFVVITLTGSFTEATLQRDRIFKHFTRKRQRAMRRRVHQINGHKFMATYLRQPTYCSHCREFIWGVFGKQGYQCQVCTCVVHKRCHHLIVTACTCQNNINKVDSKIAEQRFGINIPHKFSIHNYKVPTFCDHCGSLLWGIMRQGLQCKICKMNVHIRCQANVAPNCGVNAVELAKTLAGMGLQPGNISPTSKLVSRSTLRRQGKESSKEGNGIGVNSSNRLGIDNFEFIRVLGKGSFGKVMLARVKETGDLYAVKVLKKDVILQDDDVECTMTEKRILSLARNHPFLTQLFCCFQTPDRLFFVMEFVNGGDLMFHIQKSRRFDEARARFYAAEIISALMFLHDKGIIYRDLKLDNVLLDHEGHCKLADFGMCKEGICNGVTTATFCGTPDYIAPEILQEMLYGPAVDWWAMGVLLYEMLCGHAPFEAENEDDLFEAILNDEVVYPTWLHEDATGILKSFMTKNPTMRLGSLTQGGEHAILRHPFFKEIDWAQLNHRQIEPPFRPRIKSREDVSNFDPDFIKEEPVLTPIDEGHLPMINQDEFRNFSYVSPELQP
The target is the same in test [9]. To be noted: at 1 µM.
Test [10] deals with Protein kinase C gamma type (Homo sapiens) (UniProt P05129). To be noted: at 0.1 µM.

Each structure is given as a SMILES string. Several values for one entry are separate records, joined by “and”; a condition that tells them apart may be missing. Equal entries are not always repeated.

The source of these data is ChEMBL document CHEMBL1961873, “Compounds: GSK PKIS; Assays: Nanosyn kinase panel” (2012).

`NS(=O)(=O)c1ccc(N/N=C2\C(=O)Nc3cccc(CCc4ccncc4)c32)cc1`: the inhibition in test [1] is 6.76%; in [2], 1.41%; in test [3], 1.07%; in test [4], 0.11%; in test [5], 0.43%; in test [6] it was -0.59%. In addition, the inhibition is -0.96% in [7], -1.41% in test [8], 1.16% in test [9] and -0.97% in [10].
With `Fc1ccc(Nc2nccc(-c3c(-c4ccc(C(F)(F)F)cc4)nn4ncccc34)n2)cc1F`, the inhibition in [1] is 3.96%; in test [2], 1.44%; in test [3], 1.2%; in test [4], 1.5%; in [5], 2.09%; in [6], -0.08%. In addition, the inhibition was -1.29% in test [7], 0.94% in test [8], 1.72% in test [9] and 1.67% in test [10].
With `CCS(=O)(=O)c1ccc(OC)c(Nc2ncc(-c3cccc(F)c3)o2)c1`, the inhibition is 4.01% in [1]; 2.45% in test [2]; 6.7% in test [3]; 1.28% in test [4]; 3.32% in test [5]; -1.13% in [6]. Also, the inhibition stood at 2.28% in test [7], 3.12% in test [8], 3.91% in test [9] and 5.17% in [10].
As to `CNC(=O)c1sc(-n2cnc3cc(OC)c(OC)cc32)cc1OCc1ccccc1C(F)(F)F`, the inhibition was 1.81% in [1]; 2.01% in [2]; 2.29% in test [3]; 0.09% in test [4]; 0.93% in [5]; 1.29% in test [6]. The inhibition was -0.63% in test [7], 3.69% in test [8], 1.55% in [9] and 5.06% in test [10].
Take `Nc1nccc(-c2c(-c3ccc(F)cc3)ncn2C2CCNCC2)n1`: the inhibition in test [1] is -3.23% and 1.39%; in [2], -0.37% and 3.2%; in test [3], 20.2% and 30.2%; in [4] it was 1.33% and 2.68%; in [5] it was 21.7% and 29%; in test [6], 1.41% and 3.25%. The inhibition in [7] is 17.9% and 21.4%; in test [8] it was -2.01% and 0.32%; in [9], 0.29% and 1.78%; in test [10] it was -1.71% and 0.92%.
As to `c1ccc(-c2n[nH]cc2-c2ccnc(-c3ccc(OCCn4ccnc4)cc3)c2)nc1`, the inhibition in test [1] stood at 0.22%; in [2], 0.39%; in test [3] it was 4.32%; in test [4], 0.35%; in test [5] it was 0.47%; in [6] it was 0.31%. Further, the inhibition in test [7] was 0.68%; in test [8] it was -2.29%; in [9], -0.53%; in test [10], 0.17%.
On to `CN(c1ccc(NC(=O)NCCN2CCOCC2)cc1)c1ccnc(Nc2ccc(CS(C)(=O)=O)cc2)n1`, for which the inhibition is 0.31% in test [1]; 1.27% in test [2]; 4.06% in [3]; -0.51% in [4]; -0.33% in test [5]; 0.46% in [6]. For the same compound, the inhibition is 1.54% in test [7], 4.71% in test [8], 5.63% in test [9] and 2.51% in [10].
Turning to `O=C1Nc2ccccc2/C1=C1\CCc2cc(O)ccc21`, the inhibition in test [1] was determined as 15.1%; in [2], 2.16%; in test [3] it was 4.57%; in [4], 1.24%; in test [5], 2.87%; in [6] it was 0.69%. In addition, the inhibition in test [7] worked out at 1.16%; in test [8] it was 2.22%; in test [9], 3.7%; in test [10] it was 2.96%.
Consider `COc1cc(N2CCN(C(C)C)CC2)ccc1Nc1nc(Nc2cccc(F)c2C(=O)O)c2cc[nH]c2n1`, for which the inhibition is 2.24% in test [1]; 1.49% in test [2]; 2.03% in test [3]; 1.38% in [4]; 2.23% in test [5]; -0.07% in test [6]. Also, the inhibition was determined as 3.07% in [7], 2.71% in [8], 4.16% in [9] and 1.77% in [10].
`CN1CCC(C(=O)Nc2n[nH]c3nc(-c4ccc(O)cc4)c(Br)cc23)CC1`: the inhibition is 0.58% and 1.23% in test [1]; -1.53% and 1.47% in test [2]; 1.39% and 2.8% in [3]; -2.91% and 0.74% in test [4]; 7.49% and 11.2% in test [5]; 2.04% and 0.96% in test [6]. For the same compound, the inhibition is 13.9% and 10.2% in [7]; 3.63% and 1.62% in test [8]; 8.67% and 3.54% in [9]; 4.29% and -2.24% in [10].
Take `CN(C)CCNC(=O)Nc1ccc(N(C)c2ccnc(Nc3ccc(CS(C)(=O)=O)cc3)n2)cc1`: the inhibition is 2.36% in test [1]; 2.31% in [2]; 5.69% in [3]; 1.06% in test [4]; 1.51% in test [5]; -0.61% in test [6]. In addition, the inhibition in test [7] is 0.12%; in test [8], 5.94%; in test [9], -2.33%; in test [10], 2.25%.
Take `COc1cc2c(cc1Nc1nc(Nc3cccc(F)c3C(N)=O)c3cc[nH]c3n1)N(C(=O)CN1CCN(C(C)C)CC1)CC2`: the inhibition was -0.05% in test [1]; 3.63% in [2]; 2.83% in test [3]; 3.39% in test [4]; 1.01% in test [5]; 0.6% in test [6]. Also, the inhibition amounted to 3.47% in test [7], 0.59% in [8], 1.37% in test [9] and 1.36% in [10].
On to `Nc1nonc1-c1nc2cnccc2n1C1CC1`, for which the inhibition was 2.07% and 2.38% in [1]; 5.45% and 2.09% in test [2]; 36.2% and 35.9% in test [3]; 1.78% and -0.98% in [4]; 15.7% and 16.9% in [5]; 45% and 47.9% in test [6]. Also, the inhibition was 68.3% and 74.8% in test [7]; 45.9% and 49.3% in test [8]; 88.8% and 90.8% in test [9]; 3.3% and 3.29% in test [10].
Turning to `COc1cccc(Nc2nccc(-c3cnn4ncccc34)n2)c1`, the inhibition in test [1] worked out at 2.46%; in test [2] it was 1.16%; in test [3], 6.04%; in test [4] it was 6.2%; in test [5], 43.4%; in test [6] it was 0.55%. The inhibition is 5.61% in test [7], 2.46% in test [8], 7.69% in test [9] and -1.41% in test [10].
Regarding `Cc1cc(O)cc(C)c1/C=C/c1cncc(C(N)=O)c1`, the inhibition in test [1] is 1.65%; in test [2], 1.78%; in test [3] it was 2.91%; in test [4] it was 1.24%; in test [5] it was 1.91%; in test [6] it was -0.18%. Also, the inhibition was -2.09% in test [7], 1.74% in [8], -2.58% in test [9] and 3.81% in test [10].

As a reminder, the inhibition is the drop in the measured response relative to a control, in per cent.
